# Among all 1,200 compounds or so, about 600 (50%) were called active. So high a share suggests a set chosen from earlier hits. This is one part of the list. Entries with a potency or affinity are not part of this list. Unmarked numbers belong to inactive results. Cut-off read from the data, not from the text of the source: active = inhibition above about 42%; inactive = the rest.
# Target: SUMO-conjugating enzyme UBC9 (Homo sapiens) (UniProt P63279)
# Test: SUMOylation inhibitor hit validation, confirmation, SUMOylation inhibitor project, biochemical, AlphaScreen (AID 2018)
# Details: AlphaScreen in vitro SUMOylation assay; at 35 µM; hits give high values
# Sequence of SUMO-conjugating enzyme UBC9 (Homo sapiens) (P63279 whole entry, looked up): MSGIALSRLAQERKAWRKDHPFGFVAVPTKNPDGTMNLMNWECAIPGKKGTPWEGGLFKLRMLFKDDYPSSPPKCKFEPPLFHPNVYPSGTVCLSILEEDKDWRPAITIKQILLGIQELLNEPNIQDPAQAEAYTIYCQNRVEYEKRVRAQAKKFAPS
row,Compound,inhibition
1,N#CC(C(=O)NC1CC1)c1nc2ccccc2nc1N1CCCC1 (stereo not given),29%
2,Oc1ccc(NCc2ccc(OCc3ccccc3)cc2)cc1,61.8% (active)
3,CN1c2ccccc2C(C)(C)C12C=Nc1c(cc(N3CCOCC3)c3ccccc13)O2 (stereo not given),45.2% (active)
4,Cc1cc(C)c(S(=O)(=O)NCC23C=CC(O2)C2C(=O)N(c4ccccc4)C(=O)C23)c(C)c1 (stereo not given),-6.4%
5,COCCn1c(N)c(C(=O)OCc2ccccc2)c2nc3ccccc3nc21,-26.1%
6,Cc1cc(NCCO)c2cc(O)ccc2n1,3%
7,Cc1cccc(C(=O)O)c1NC(=O)c1ccc(F)cc1,2.9%
8,Cc1nn(CC(=O)Nc2ccc(C(=O)N(C)C)cc2)c(=O)c2ccccc12,-3.7%
9,CCOC(=O)C1CCN(C2=C(NS(=O)(=O)c3ccc(Br)cc3)C(=O)c3ccccc3C2=O)CC1,91.9% (active)
10,Nc1ccc(-c2nc3ccc(N)cc3[nH]2)cc1,-8.6%
11,O=C(CNc1cccc2ccccc12)N/N=C/c1ccc(OC(=O)/C=C/c2ccco2)cc1,3.4%
12,CCN(CC)S(=O)(=O)c1ccc(C)c(NC(=O)CSc2ncc(C(F)(F)F)cc2Cl)c1,11.7%
13,Cc1ccc(C)c(S(=O)(=O)Nc2ccc(O)c3ccccc23)c1,39.8%
14,CC(C)(C)c1cnnn1-c1cccc([N+](=O)[O-])c1,5.8%
15,O=C1c2nc3cc(-c4ccco4)[nH]n3c(=O)c2CN1C1CCCCC1,6.6%
16,O=C(Cc1cc(=O)[nH][nH]1)N/N=C/c1cccc2ccccc12,47.2% (active)
17,Cc1cccc(-c2n[nH]c(=S)n2/N=C/C=C/c2ccco2)c1,37.5%
18,CN(C)/C=N/c1nc2nccc(-c3cccnc3)n2n1,-4%

row,Compound,inhibition
1,CCOc1ccc(N2CC(C(=O)NCc3ccc(F)cc3)CC2=O)cc1 (stereo not given),6.3%
2,CN(C)c1cc(Nc2cccc(O)c2)c([N+](=O)[O-])c2nonc12,43.3% (active)
3,CC(=O)Oc1ccc2c(C)c(CC(C)O)c(=O)oc2c1 (stereo not given),-6.6%
4,Cc1c(CC(=O)O)c(=O)oc2c(C)c(OCc3ccccc3Br)ccc12,85.8% (active)
5,OCCNC(=S)Nc1ccc2nsnc2c1,54.8% (active)
6,CC(C)Cn1c(N)c(C(=O)NCC2CCCO2)c2nc3ccccc3nc21 (stereo not given),0%
7,O=C1Nc2ccc(C(F)(F)F)cc2N2CCCC12 (stereo not given),46.5% (active)
8,CCOC(=O)Cn1c2ccc(OC)cc2c2nc3ccccc3nc21,38.7%
9,COc1ccc(C(c2c(C)[nH]n(-c3ccccc3)c2=O)c2c(C)[nH]n(-c3ccccc3)c2=O)cc1OC,101% (active)
10,CCOc1ccc(S(=O)(=O)N2CCCC(C(=O)NCc3ccco3)C2)cc1 (stereo not given),4.2%
11,CCOc1ccc(C(Nc2cccnc2)c2cc(Cl)c3cccnc3c2O)cc1 (stereo not given),-212%
12,Cc1ccc(O)c(CNc2cccc3cccnc23)c1,49.6% (active)
13,COc1ccc(NC(=S)Nc2ccc3nsnc3c2)cc1,101% (active)
14,S=c1[nH]nc(-c2ccccc2Cl)n1/N=C/C=C/c1ccco1,34.1%
15,CC(=O)Nc1ccc(-c2cn3cccnc3n2)cc1,5.9%
16,Cc1cccc2nc(-c3ccco3)c(Nc3ccc4c(c3)OCO4)n12,19.8%
17,COc1ccc(O)c(C(c2c(C)[nH][nH]c2=O)c2c(C)[nH][nH]c2=O)c1,17.7%

# From PubChem BioAssay AID2018 (Sanford-Burnham Center for Chemical Genomics, 2009)
